Records with an inconclusive call do not appear. A number with no mark means an inactive call. Active and inactive are the calls of the source. Calls come from the whole dose curve; as a rule, active = well fitted cell-killing curve with a large enough effect in the repeat runs; inconclusive = weak or mixed curves, or effect the other way; inactive = flat fitted curve, though single readings scatter.
Test: cAMP Responsive Elements (CRE) small molecule agonists, cell-based qHTS assay: qHTS cell viability counter screen (AID 2060914); note: nearly all actives have a fitted effect of over 50% in size
Details: CRE-bla HEK293T viability, CellTiter-Glo luminescence, 5 h; series mostly up to 92.4 µM; activity change, negative = cytotoxicity: at the top concentration
Summary of the method: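 CRE-bla HEK293T cells in 10% dialyzed FBS medium were exposed to compounds for 3 h at 37C after 18 h plating. CellTiter-Glo was then added in the same wells, and luminescence was read after 30 min at room temperature.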
% is set by controls: 0 for no effect and ±100 for the full control effect.

SMILES	activity change, negative = cytotoxicity	Potency
Cc1ccc(CCn2c3c(c4cc(Cl)ccc42)CN(C)CC3)cn1	1.69% [at 42.5 µM]	–
CCCCCC(C)O (centres undefined)	3.97%	–
O=C(CS)OCCOC(=O)CS	-0.483%	–
Cc1cnc(C)c(C)n1	-5.35%	–
c1cc(OCC2CO2)cc(OCC2CO2)c1 (centres undefined)	20.2%	–
FC(F)(F)C(F)(F)C(F)(F)C(F)(F)C(F)(F)C(F)(F)C(F)(F)C(F)(F)Br	1.12% [at 42.5 µM]	–
CCC=O	4.71%	–
CC(C)(C)NSc1nc2ccccc2s1	-3.51%	–
CCC(=O)CC(C)CC (centres undefined)	6.36% [at 0.349 µM]	–
CC(C)CNCC(C)C	3.58%	–
CCCCCCCC(=O)[O-].CCCCCCCC(=O)[O-].[Zn+2]	4.23% [at 42.5 µM]	–
CC1OC1C1CCC2(C)OC2C1 (centres undefined)	-9.22%	–
C=C[C@H]1CN2CC[C@H]1C[C@@H]2[C@@H](O)c1ccnc2ccc(OC)cc12	–	inactive
CC(=O)N1CCN(c2ccc(O)cc2)CC1	-3.77% [at 42.5 µM]	–

Reference: PubChem BioAssay (Tox21)
